Measured values taken from PubChem BioAssay (EPA / NIEHS).
Values joined by “and” are separate entries in the source; they are usually repeats but may differ in a detail not shown here. Equal entries are not always repeated. Records with an inconclusive call do not appear. Where a structure was tested more than once in an assay, its records may differ in their call. Active and inactive are the calls of the source. How the source made its calls, unless noted: active means hit-call score of the fitted dose curve at least 0.9, where 1 is the maximum; inactive means score below 0.9.

Assays:
[1] = read-out: Monokine induced gamma interferon (MIG), CXCL9 (gene 4283); assay: BSK_SAg_MIG: BioMAP Diversity Plus: SAg Assay for Monokine induced gamma interferon (MIG) Biomarker Activity (AID 2283092); conditions: primary human HUVEC with PBMC; actives raise or lower the signal
How it was run: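 Values reflect bidirectional fitting of ELISA-measured MIG against DMSO vehicle, taken 24 h after dosing of a co-culture of human umbilical vein endothelial cells and peripheral blood mononuclear cells.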

[2] = BSK_SAg_PBMCCytotoxicity: PBMC Cytotoxicity Assessment in the BioMAP Diversity Plus: SAg Assay (AID 2283093); conditions: primary human HUVEC with PBMC;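 further: PBMC viability measured as Alamar Blue reduction fluorescence at 546/580 nm; fitted both ways against DMSO so a hit may be loss or gain of signal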;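 on AC50: PBMC superantigen activated with SEB plus TSST-1 one hour after compound addition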
How it was run: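 HUVEC/PBMC co-culture; PBMC exposed to chemical 1 h before SEB and TSST-1 activation (20 ng/mL each), incubated 90 h, then Alamar Blue 6 h, fluorescence 546/580 nm. Bidirectional fit versus DMSO baseline.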

[3] = read-out: Interleukin-8 (IL8), CXCL8 (gene 3576); assay: BSK_SAg_IL8: BioMAP Diversity Plus: SAg Assay for Interleukin-8 (IL8) Biomarker Activity (AID 2283094); conditions: primary human HUVEC with PBMC; actives raise or lower the signal
How it was run: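 ELISA read-out of IL-8 in a primary human vascular co-culture (umbilical vein endothelium plus PBMC), taken 24 h after compound addition. Values derive from bidirectional fits against DMSO negative controls.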

[4] = BSK_SAg_Proliferation: Cell Proliferation Assessment in the BioMAP Diversity Plus: SAg Assay (AID 2283095); conditions: primary human HUVEC with PBMC;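 further: relative cell number as total protein by SRB absorbance in sub-confluent culture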
How it was run: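 Cells (endothelium plus PBMC, human primary) were dosed with chemical, cultured 96 h, fixed in 10% TCA and stained with 0.1% SRB. Absorbance at 560 nm gave relative protein, fitted bidirectionally relative to DMSO.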

[5] = BSK_SAg_SRB: Viability Assessment in the BioMAP Diversity Plus: SAg Assay (AID 2283096); conditions: primary human HUVEC with PBMC;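 further: cells read one day after compound addition; hits may be either gain or loss of signal compared with DMSO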
How it was run: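 Human umbilical vein endothelial cells co-cultured with PBMC, read 24 h after compound dosing. Total protein measured by sulforhodamine B staining (0.1% SRB after 10% TCA fixation, absorbance 560 nm); bidirectional fit versus DMSO baseline.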

[6] = molecular target: human CYP2C9, CYP2C9 (gene 1559) (UniProt P11712); assay: NVS_ADME_hCYP2C9: NovaScreen (NVS) CYP450-related Enzyme Activity (ADME) Assay for human CYP2C9 (AID 2283108; active means hit-call score of the fitted dose curve at least 0.9, where 1 is the maximum)
How it was run: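 Recombinant human CYP2C9 expressed in SF9 cells, fluorogenic substrate, fluorescence read 0.75 h after dosing. Chemicals first run in duplicate at 10 uM, with actives followed in concentration series; loss of signal versus acetonitrile baseline.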

[7] = molecular target: human Caspase 5 (CASP5), CASP5 (gene 838) (UniProt P51878); assay: NVS_ENZ_hCASP5: NovaScreen (NVS) Enzymatic Assay for human Caspase 5 (CASP5) (AID 2283137; active means hit-call score of the fitted dose curve at least 0.9, where 1 is the maximum)
How it was run: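 E. coli-derived enzyme, cell-free, 2 h incubation, fluorescence intensity. 25 uM duplicate single-point; hits → concentration series to 50 uM. DMSO baseline, positive/negative controls on every plate.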

[8] = molecular target: human CYP2D6, CYP2D6 (gene 1565) (UniProt P10635); assay: NVS_ADME_hCYP2D6: NovaScreen (NVS) CYP450-related Enzyme Activity (ADME) Assay for human CYP2D6 (AID 2283107; active means hit-call score of the fitted dose curve at least 0.9, where 1 is the maximum)
How it was run: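 Cell-free assay using recombinant enzyme expressed in insect cells, with fluorescence-intensity readout of enzyme activity 1 hour after chemical dosing. Loss of signal versus acetonitrile negative control indicates inhibition. Primary screen ran in duplicate at 10 uM; actives were retested in concentration series.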

[9] = molecular target: human Beta-secretase (BACE), BACE1 (gene 23621) (UniProt P56817); assay: NVS_ENZ_hBACE: NovaScreen (NVS) Enzymatic Assay for human Beta-secretase (BACE) (AID 2283140; active means hit-call score of the fitted dose curve at least 0.9, where 1 is the maximum;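 further: hits are inhibitors that reduce fluorescent substrate signal versus DMSO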)
How it was run: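 Compounds were first tested in duplicate at 25 uM, then actives in concentration series, against recombinant BACE1 from SF9 cells. Enzyme activity was measured by fluorescence intensity 1 hour after dosing, with DMSO as negative control.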

[10] = molecular target: human Dual Specificity Protein Phosphatase 3 (DUSP3), DUSP3 (gene 1845) (UniProt P51452); assay: NVS_ENZ_hDUSP3: NovaScreen (NVS) Enzymatic Assay for human Dual Specificity Protein Phosphatase 3 (DUSP3) (AID 2283152; active means hit-call score of the fitted dose curve at least 0.9, where 1 is the maximum;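 further: phosphatase activity of recombinant human DUSP3 on a fluorogenic substrate without cells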)
How it was run: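 Cell-free assay with recombinant human DUSP3 and fluorogenic substrate, read by fluorescence intensity. Primary screen ran duplicate at 25 uM; actives followed up in concentration series; loss of signal versus DMSO scored.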

[11] = molecular target: human Ephrin type-A Receptor 1 (EphA1), EPHA1 (gene 2041) (UniProt P21709); assay: NVS_ENZ_hEphA1: NovaScreen (NVS) Enzymatic Assay for human Ephrin type-A Receptor 1 (EphA1) (AID 2283158; active means hit-call score of the fitted dose curve at least 0.9, where 1 is the maximum;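 further: activity is signal loss versus DMSO meaning EphA1 kinase inhibition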)
How it was run: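 Cell-free enzymatic assay with recombinant EphA1 and fluorescent substrate; product separated by electrophoretic mobility shift, fluorescence intensity read 1 hour after dosing. Loss of signal versus DMSO baseline; primary duplicate screen at 25 uM, actives followed to 50 uM top concentration.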

[12] = molecular target: Cytochrome P450 2C19 (Homo sapiens) (UniProt P33261); assay: NVS_ADME_hCYP2C19: NovaScreen (NVS) CYP450-related Enzyme Activity (ADME) Assay for human CYP2C19 (AID 2283113; active means hit-call score of the fitted dose curve at least 0.9, where 1 is the maximum;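 on AC50: potency for inhibition seen as loss of fluorescent signal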)
How it was run: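 Cell-free assay of recombinant human CYP2C19 expressed in insect cells, with a fluorogenic substrate; fluorescence intensity read 1 hour after dosing. Loss of signal relative to acetonitrile negative control indicates inhibition. Primary screen at 10 uM in duplicate, then concentration series.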

[13] = molecular target: human CYP2B6, CYP2B6 (gene 1555) (UniProt P20813); assay: NVS_ADME_hCYP2B6: NovaScreen (NVS) CYP450-related Enzyme Activity (ADME) Assay for human CYP2B6 (AID 2283101; active means hit-call score of the fitted dose curve at least 0.9, where 1 is the maximum)
How it was run: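 Compounds were first screened in duplicate at 10 uM against recombinant enzyme, with the fluorescent product measured after 1 hour. Active compounds were retested over a concentration series. Loss of fluorescence versus acetonitrile control was scored as reduced enzyme activity.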

[14] = molecular target: human CYP1A2, CYP1A2 (gene 1544) (UniProt P05177); assay: NVS_ADME_hCYP1A2: NovaScreen (NVS) CYP450-related Enzyme Activity (ADME) Assay for human CYP1A2 (AID 2283102; active means hit-call score of the fitted dose curve at least 0.9, where 1 is the maximum)
How it was run: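 Cell-free recombinant human CYP1A2 expressed in insect cells, with fluorogenic substrate; fluorescence intensity read 0.5 h after dosing. Loss of signal relative to acetonitrile baseline scored. Primary screen in duplicate at 10 uM; actives retested in concentration series.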

Measured: AC50

human CYP2C9, CYP2C9 (gene 1559), sequence (P11712 whole entry, looked up): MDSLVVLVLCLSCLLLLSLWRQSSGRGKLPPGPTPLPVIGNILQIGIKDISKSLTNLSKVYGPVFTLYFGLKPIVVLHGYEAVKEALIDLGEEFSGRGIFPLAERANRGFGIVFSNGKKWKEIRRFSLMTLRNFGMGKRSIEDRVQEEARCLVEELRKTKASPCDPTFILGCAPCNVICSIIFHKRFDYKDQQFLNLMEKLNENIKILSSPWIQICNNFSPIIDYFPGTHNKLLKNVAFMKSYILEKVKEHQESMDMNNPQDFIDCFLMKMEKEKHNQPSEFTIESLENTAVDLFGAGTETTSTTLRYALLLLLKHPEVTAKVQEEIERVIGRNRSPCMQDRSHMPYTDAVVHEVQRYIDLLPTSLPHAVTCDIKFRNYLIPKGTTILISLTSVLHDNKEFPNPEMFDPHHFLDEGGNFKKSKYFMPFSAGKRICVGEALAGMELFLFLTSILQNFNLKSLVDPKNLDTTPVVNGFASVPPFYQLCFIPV
human CYP2D6, CYP2D6 (gene 1565), sequence (P10635 whole entry, looked up): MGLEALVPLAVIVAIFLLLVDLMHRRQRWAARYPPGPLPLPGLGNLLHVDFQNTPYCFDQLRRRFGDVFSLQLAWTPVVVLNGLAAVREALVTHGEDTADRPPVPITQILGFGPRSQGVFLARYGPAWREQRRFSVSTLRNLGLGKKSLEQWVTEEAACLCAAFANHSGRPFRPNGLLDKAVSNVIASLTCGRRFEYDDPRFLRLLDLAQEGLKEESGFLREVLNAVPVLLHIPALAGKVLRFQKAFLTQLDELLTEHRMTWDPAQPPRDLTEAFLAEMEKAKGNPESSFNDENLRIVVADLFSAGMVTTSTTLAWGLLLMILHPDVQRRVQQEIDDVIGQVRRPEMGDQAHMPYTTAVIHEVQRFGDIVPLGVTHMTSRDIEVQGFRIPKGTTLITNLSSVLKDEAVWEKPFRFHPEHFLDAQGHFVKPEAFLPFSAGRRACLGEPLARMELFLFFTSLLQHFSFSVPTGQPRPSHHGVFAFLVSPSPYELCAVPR
human Dual Specificity Protein Phosphatase 3 (DUSP3), DUSP3 (gene 1845), sequence (P51452 whole entry, looked up): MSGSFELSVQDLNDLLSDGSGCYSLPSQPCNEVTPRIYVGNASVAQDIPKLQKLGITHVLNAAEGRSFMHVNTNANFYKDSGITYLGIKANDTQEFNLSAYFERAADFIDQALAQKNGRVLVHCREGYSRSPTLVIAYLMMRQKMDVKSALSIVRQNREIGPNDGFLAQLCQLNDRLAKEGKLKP
human CYP1A2, CYP1A2 (gene 1544), sequence (P05177 whole entry, looked up): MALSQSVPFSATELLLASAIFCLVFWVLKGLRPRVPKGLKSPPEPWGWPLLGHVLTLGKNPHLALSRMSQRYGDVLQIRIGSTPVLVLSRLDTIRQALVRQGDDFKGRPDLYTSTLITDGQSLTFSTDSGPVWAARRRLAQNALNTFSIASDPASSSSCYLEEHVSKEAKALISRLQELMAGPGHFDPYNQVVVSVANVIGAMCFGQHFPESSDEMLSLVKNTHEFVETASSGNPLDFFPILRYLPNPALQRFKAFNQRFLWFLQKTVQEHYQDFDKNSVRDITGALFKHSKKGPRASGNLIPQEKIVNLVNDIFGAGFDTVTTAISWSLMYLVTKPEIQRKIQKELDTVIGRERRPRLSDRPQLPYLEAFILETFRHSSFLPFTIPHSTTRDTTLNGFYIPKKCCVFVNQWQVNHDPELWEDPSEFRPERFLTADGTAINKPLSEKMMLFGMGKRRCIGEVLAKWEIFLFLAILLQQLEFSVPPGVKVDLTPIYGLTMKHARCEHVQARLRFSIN
human Beta-secretase (BACE), BACE1 (gene 23621), sequence (P56817 whole entry, looked up): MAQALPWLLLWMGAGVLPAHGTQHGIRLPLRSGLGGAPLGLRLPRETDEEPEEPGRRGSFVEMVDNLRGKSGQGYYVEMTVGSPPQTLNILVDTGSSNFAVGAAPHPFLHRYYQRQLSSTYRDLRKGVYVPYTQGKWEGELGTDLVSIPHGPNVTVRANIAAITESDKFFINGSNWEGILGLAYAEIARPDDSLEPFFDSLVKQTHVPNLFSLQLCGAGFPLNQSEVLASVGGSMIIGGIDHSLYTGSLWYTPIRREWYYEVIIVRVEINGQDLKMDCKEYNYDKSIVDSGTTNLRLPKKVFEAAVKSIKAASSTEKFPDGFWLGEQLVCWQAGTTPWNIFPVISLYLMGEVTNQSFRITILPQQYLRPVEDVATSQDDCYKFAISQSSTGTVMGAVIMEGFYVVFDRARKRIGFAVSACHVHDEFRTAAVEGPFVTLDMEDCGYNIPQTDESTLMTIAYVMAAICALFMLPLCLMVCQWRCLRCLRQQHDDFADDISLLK
human CYP2B6, CYP2B6 (gene 1555), sequence (P20813 whole entry, looked up): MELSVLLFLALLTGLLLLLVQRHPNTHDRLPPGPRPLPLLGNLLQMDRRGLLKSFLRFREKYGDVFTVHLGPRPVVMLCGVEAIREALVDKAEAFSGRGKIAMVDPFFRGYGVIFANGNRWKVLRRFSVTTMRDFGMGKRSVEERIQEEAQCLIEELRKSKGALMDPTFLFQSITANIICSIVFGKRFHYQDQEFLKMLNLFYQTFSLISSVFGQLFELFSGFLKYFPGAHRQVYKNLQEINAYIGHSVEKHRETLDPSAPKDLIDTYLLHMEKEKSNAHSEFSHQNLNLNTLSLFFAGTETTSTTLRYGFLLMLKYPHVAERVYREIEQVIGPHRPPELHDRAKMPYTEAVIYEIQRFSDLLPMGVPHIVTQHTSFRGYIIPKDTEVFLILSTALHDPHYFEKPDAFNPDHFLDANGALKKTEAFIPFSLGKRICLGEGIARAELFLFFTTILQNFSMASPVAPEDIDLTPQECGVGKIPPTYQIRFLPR
human Ephrin type-A Receptor 1 (EphA1), EPHA1 (gene 2041), sequence (P21709 whole entry, looked up): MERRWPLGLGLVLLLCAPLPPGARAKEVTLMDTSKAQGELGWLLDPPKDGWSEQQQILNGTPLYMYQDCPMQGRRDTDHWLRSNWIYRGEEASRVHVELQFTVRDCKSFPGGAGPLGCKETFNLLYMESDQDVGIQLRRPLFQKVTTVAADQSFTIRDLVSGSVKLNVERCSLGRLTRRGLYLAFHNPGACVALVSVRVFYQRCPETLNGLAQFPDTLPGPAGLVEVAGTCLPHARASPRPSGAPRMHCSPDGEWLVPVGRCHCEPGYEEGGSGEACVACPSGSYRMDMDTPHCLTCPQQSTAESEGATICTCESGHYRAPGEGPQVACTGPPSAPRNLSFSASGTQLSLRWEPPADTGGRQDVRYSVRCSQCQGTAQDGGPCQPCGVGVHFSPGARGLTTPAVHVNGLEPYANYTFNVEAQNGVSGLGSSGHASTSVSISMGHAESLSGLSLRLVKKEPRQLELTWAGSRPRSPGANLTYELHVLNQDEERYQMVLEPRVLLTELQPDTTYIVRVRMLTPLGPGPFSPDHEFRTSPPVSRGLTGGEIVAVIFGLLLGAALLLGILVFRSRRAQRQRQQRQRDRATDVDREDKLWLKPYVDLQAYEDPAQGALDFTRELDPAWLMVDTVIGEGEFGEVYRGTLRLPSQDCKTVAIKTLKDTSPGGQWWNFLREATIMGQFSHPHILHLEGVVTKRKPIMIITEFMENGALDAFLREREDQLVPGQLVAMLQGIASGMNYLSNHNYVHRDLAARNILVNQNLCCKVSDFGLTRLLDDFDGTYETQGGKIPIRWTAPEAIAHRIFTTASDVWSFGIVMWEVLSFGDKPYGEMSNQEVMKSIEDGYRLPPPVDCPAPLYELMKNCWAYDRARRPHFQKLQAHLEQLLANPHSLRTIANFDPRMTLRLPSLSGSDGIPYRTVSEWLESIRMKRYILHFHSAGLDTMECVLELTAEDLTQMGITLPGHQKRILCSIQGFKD
human Caspase 5 (CASP5), CASP5 (gene 838), sequence (P51878 whole entry, looked up): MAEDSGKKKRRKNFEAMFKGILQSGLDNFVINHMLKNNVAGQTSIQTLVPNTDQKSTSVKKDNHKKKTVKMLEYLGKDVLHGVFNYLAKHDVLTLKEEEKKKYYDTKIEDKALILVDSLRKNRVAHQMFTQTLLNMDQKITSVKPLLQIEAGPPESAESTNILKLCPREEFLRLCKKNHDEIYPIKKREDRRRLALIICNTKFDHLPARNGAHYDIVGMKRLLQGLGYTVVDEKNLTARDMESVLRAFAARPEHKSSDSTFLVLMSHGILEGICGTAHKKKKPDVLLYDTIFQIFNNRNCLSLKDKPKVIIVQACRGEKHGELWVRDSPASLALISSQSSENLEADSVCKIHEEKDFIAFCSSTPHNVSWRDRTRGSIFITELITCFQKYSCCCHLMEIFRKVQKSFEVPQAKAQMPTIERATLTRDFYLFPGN

C=C(C)[C@H]1CC=C(C)C(=O)C1
active: [6] 0.597 µM
inactive: [1] | [2] | [3] | [4] | [5]

CC=Cc1ccc(OCC)c(O)c1
inactive: [1] | [2] | [4] | [5]

CC(CN=Cc1ccccc1O)N=Cc1ccccc1O (stereo unspecified)
inactive: [1] | [2] | [4] | [5]

c1ccc(Oc2ccccc2)cc1
inactive: [1] | [2] | [3] | [4] | [5] | [7]

CC(=O)c1c(C)c([N+](=O)[O-])c(C(C)(C)C)c([N+](=O)[O-])c1C
inactive: [1] | [2] | [4] | [5]

CC(=O)Nc1ccc(C(=O)CCl)cc1
active: [1] 8.55 µM | [2] 4.16 µM | [4] 0.92 µM | [5] 6.11 µM | [8] 3.64 µM

CC(C=O)Cc1ccc(C(C)(C)C)cc1 (stereo unspecified)
active: [2] 20 µM
inactive: [1] | [4] | [5]

CC1(C)C2=CCCC(C)(C)[C@]23CC[C@H]1C3
active: [2] 35.6 µM | [4] 31.6 µM
inactive: [1] | [5]

IC(I)I
inactive: [1] | [2] | [4] | [5]

COc1ccc(CCN2CCC(Nc3nc4ccccc4n3Cc3ccc(F)cc3)CC2)cc1
inactive: [1]
active: [2] 6.91 µM | [4] 6.38 µM | [5] 5 µM

C=C(C)C(=O)OCC(CC)(COC(=O)C(=C)C)COC(=O)C(=C)C
active: [4] 8.4 µM | [9] 17.1 µM | [10] 12.4 µM
inactive: [1] | [2] | [3] | [5]

C=C(C)C(=O)OCCOCCOCCOC(=O)C(=C)C
inactive: [1] | [2] | [3] | [4] | [5]

Clc1cc(Cl)c(-c2c(Cl)c(Cl)cc(Cl)c2Cl)cc1Cl
active: [2] 17.4 µM | [4] 14.3 µM
inactive: [1] | [5]

CCN(CC)C(=O)N(CC)CC
active: [11] 25 µM
inactive: [1] | [2] | [3] | [4] | [5]

CCCCN(CCCC)C(=O)N(CCCC)CCCC
inactive: [1]
active: [2] 11 µM | [4] 7.83 µM | [5] 20 µM

C=CC(C)(O)CCC=C(C)C (stereo unspecified)
inactive: [1] | [2] | [4] | [5]

CSCCC=O
inactive: [1] | [2] | [3] | [5]
active: [4] 38.6 µM | [12] 0.29 µM

CC(=O)C1(C)CC2=C(CCCC2(C)C)CC1C (stereo unspecified)
active: [1] 33.9 µM | [2] 12 µM | [4] 9.65 µM | [5] 26.8 µM

CCCCCC(C=O)=Cc1ccccc1
active: [2] 31 µM | [4] 33.1 µM
inactive: [1] | [5]

CCCCCCC(CO)CCCC (stereo unspecified)
inactive: [1] | [2] | [4] | [5]
active: [4] 37.3 µM

O=CN1CCOCC1
inactive: [1] | [2] | [4] | [5]

CS(=O)(=O)c1ccc(C2=C(c3ccccc3)C(=O)OC2)cc1
inactive: [1] | [2] | [4] | [5]

COc1ccc(OC)c(N=Nc2c(O)ccc3ccccc23)c1
inactive: [1] | [5]
active: [2] 2.12 µM | [4] 2.25 µM

O=C1OC2(c3ccccc31)c1ccc(O)c(Br)c1Oc1c2ccc(O)c1Br
active: [4] 8.3 µM
inactive: [1] | [2] | [5]

C1=CC2C3C=CC(C3)C2C1 (stereo unspecified)
inactive: [1] | [2] | [4] | [5]

CS(=O)(=O)OCCCCOS(C)(=O)=O
inactive: [1] | [2] | [4] | [5] | [13] | [14] | [12]
active: [6] 16 µM

CC1(C)CCC[C@]2(C)[C@H]3CCO[C@]3(C)CC[C@@H]12
active: [2] 31.8 µM and 33.4 µM | [4] 33.6 µM and 32.7 µM
inactive: [1] | [5]
